PubChem BioAssay (NCATS)
Records with an inconclusive call do not appear. The source made the active and inactive calls. Calls follow the shape of the dose curve; as a rule, active = well fitted inhibition curve with a large enough effect; inconclusive = small, poorly fitted or top-dose-only effect; inactive = flat fitted curve, though single readings scatter.

tested on: CRL-7250; assay: Cytotoxic Profiling of Annotated Libraries Using Quantitative High-Throughput Screening (AID 1296008); settings: Five cell lines viability, CellTiter-Glo ATP luminescence, 48-72 h; max response: active compounds read low; also: nearly all actives have a fitted effect of over 60% in size
In short: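 Cytotoxicity was measured as CellTiter-Glo ATP luminescence, read after 10 min at room temperature. Compound treatment of the cells lasted 48 or 72 hr at 37 degrees Celsius in a qHTS format.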
% is scaled to controls: 0 for no effect and ±100 for the full control effect; potency is read from the fitted curve at half-maximal effect.

Row | SMILES | max response | outcome | Potency
1 | CC1(C)CC[C@]2(C(=O)O)CC[C@]3(C)C(=CCC4[C@@]5(C)CC[C@H](O[C@@H]6O[C@H](C(=O)O)[C@@H](O)[C@H](O)[C@H]6O)C(C)(CO)C5CC[C@]43C)C2C1 (stereo not given in full) | 4.13% (inactive) | – | –
2 | COc1cc(C[C@H]2COC(=O)[C@@H]2Cc2ccc(O)c(OC)c2)ccc1O | – | inactive | –
3 | C(#Cc1cccc(CN2CCOCC2)c1)CCN1CCCCC1 | -3.48% (inactive) | – | –
4 | CC1CC(=O)C2=C(O1)OC1(C)CCC3C(C)(C)C=CC(=O)C3(C)C1C2 (stereo not given) | -3.54% (inactive) | – | –
5 | CCCCN(CCCC)C(=O)CN1C[C@H](c2ccc3c(c2)OCO3)[C@@H](C(=O)O)[C@@H]1c1ccc(OC)cc1 | -2.69% (inactive) | – | –
6 | COc1cc(COC2OC(CO)C(O)C(O)C2O)cc(OC)c1O (stereo not given) | – | inactive | –
7 | C=C1C2=CC(O)C(C)C1(C)CC/C(C)=C/CCC1(C)OC1C2=O (stereo not given) | -9.54% (inactive) | – | –
8 | O=C(NN1CCCCC1)c1nn(-c2ccc(Cl)cc2Cl)c(-c2ccc(C#Cc3ccc(C(F)(F)F)cc3)s2)c1CNS(=O)(=O)N1CCCC1 | -7.83% (inactive) | – | –
9 | COc1cc(/C=C/c2cc(O)cc(O[C@@H]3O[C@H](CO)[C@@H](O)[C@H](O)[C@H]3O)c2)ccc1O | 2.61% (inactive) | – | –
10 | C[C@@H]1O[C@@H](O[C@@H]2[C@@H](O)[C@H](O[C@@H]3[C@@H](O)[C@@H](O)[C@H](O[C@H]4[C@H](OC(=O)[C@]56CCC(C)(C)C[C@H]5C5=CCC7[C@@]8(C)C[C@H](O)[C@H](O[C@@H]9O[C@H](C(=O)O)[C@@H](O)[C@H](O)[C@H]9O)[C@@](C)(CO)C8[C@H](O)C[C@@]7(C)[C@]5(C)CC6)OC[C@H](O)[C@@H]4O)O[C@H]3C)OC[C@H]2O)[C@H](O)[C@H](O)[C@H]1O (stereo not given in full) | -17.9% (inactive) | – | –
11 | C=CC(C)(C)O[C@@H]1O[C@H](CO[C@@H]2OC[C@](O)(CO)[C@H]2O)[C@@H](O)[C@H](O)[C@H]1O | -2.3% (inactive) | – | –
12 | CCC1CC2C(C)=CC3CCCCC3C2(C)C2(OC(=O)C(C)(O)OC2=O)O1 (stereo not given) | 0.081% (inactive) | – | –
13 | OCCc1ccc(O[C@@H]2O[C@H](CO)[C@@H](O)[C@H](O)[C@H]2O)c(O)c1 | 1.68% (inactive) | – | –
14 | CC(=O)O[C@@H]1[C@@H](OC(=O)/C=C/c2ccccc2)[C@H](C)O[C@@H](O[C@H]2[C@@H]3C=CO[C@@H](O[C@@H]4O[C@H](CO)[C@@H](O)[C@H](O)[C@H]4O)[C@@H]3[C@@]3(CO)O[C@@H]23)[C@@H]1OC(C)=O | -9.67% (inactive) | – | –
15 | CCOC(=O)c1c(C)nn(-c2cccc([N+](=O)[O-])c2)c1C | -7.75% (inactive) | – | –
16 | COc1cc(/C=C/C(=O)OC2CC3CCC2(C)C3(C)C)ccc1O (stereo not given) | – | inactive | –
17 | CC(CO[C@@H]1O[C@H](COC(=O)/C=C/c2ccc(O)c(O)c2)[C@@H](O)[C@H](O)[C@H]1O)C1(O)COC(=O)C1 (stereo not given in full) | -2.89% (inactive) | – | –
18 | CN1CC[C@@H](NC(=O)Nc2ccc(C#N)cc2)C[C@@H]1c1nc2ccccc2[nH]1 | -0.913% (inactive) | – | –
19 | C[C@@H]1O[C@@H](O[C@H]2[C@H](O)[C@@H](O)[C@H](OC[C@H]3O[C@@H](OC(=O)[C@]45CCC(C)(C)C[C@H]4C4=CCC6[C@@]7(C)C[C@H](O)[C@H](O[C@@H]8O[C@H](CO)[C@@H](O)[C@H](O)[C@H]8O)[C@@](C)(C(=O)O)C7CC[C@@]6(C)[C@]4(C)CC5)[C@H](O[C@@H]4O[C@H](CO)[C@@H](O)[C@H](O)[C@H]4O)[C@@H](O)[C@@H]3O)O[C@@H]2CO)[C@H](O)[C@H](O)[C@H]1O (stereo not given in full) | 2.51% (inactive) | – | –
20 | C[C@@H]1C[C@H](O[C@@H]2O[C@H](CO[C@@H]3OC[C@](O)(CO)[C@H]3O)[C@@H](O)[C@H](O)[C@H]2O)CC(C)(C)[C@H]1/C=C/[C@@H](C)O | -2.76% (inactive) | – | –
21 | O=C(O)[C@H]1CCCC[C@H]1C(=O)N1CCc2ccccc2[C@H]1CN1C(=O)c2ccccc2C1=O | 1.46% (inactive) | – | –
22 | CCOC(=O)[C@H](CCc1ccccc1)N[C@@H](C)C(=O)N1C2CCCCC2C[C@H]1C(=O)O (stereo not given in full) | – | inactive | –
23 | CC(C)c1nc(N(C)S(C)(=O)=O)nc(-c2ccc(F)cc2)c1/C=C/[C@@H](O)C[C@@H](O)CC(=O)O | – | – | 16.4 µM (active)
24 | CC1CCC2(C)C(CC(O)C(O)C23CO3)C1(C)CCC1=CC(O)OC1=O (stereo not given) | 3.32% (inactive) | – | –
25 | C[C@@H]1O[C@@H](O[C@H]2[C@H](O[C@H]3[C@H](O[C@H]4CC[C@@]5(C)C(CC[C@]6(C)C5CC=C5[C@@H]7CC(C)(C(=O)O)C[C@@H](O)[C@]7(C)CC[C@]56C)[C@@]4(C)CO)O[C@H](C(=O)O)[C@@H](O)[C@@H]3O)O[C@H](CO)[C@H](O)[C@@H]2O)[C@H](O)[C@H](O)[C@H]1O (stereo not given in full) | -5.52% (inactive) | – | –
